Here are results for 22 molecules from the supplement of paper PMC7156485.

Details in all cases: concentration: 10 µM; 24 h
The test system of assay [1] is HCC1569. The assay is described as follows: cell number relative to DMSO (% of DMSO); higher = more cells (less growth inhibition / toxicity). The procedure, abridged: (§1)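 For HCC1569 and TDF cells, compounds at 10 µM were applied for 24 h at 37 °C in triplicate in 384-well plates. Cells were fixed in 3.7% formaldehyde, stained for H1.0 and with DAPI, and imaged at ×10 over six fields per well. The endpoint, H1.0 nuclear intensity or cell number, is shown as percent of the plate control using the median of replicates. Positional effects were smoothed for HCC1569 only.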

In assay [2] the test system is TDF. Described as above. The procedure, abridged:
as §1

The subject of assay [3] is TDF. The assay is described as follows: H1.0 immunofluorescence intensity relative to DMSO (% of DMSO); higher = stronger H1.0 induction, active = 120 or more. The method, boiled down:
as §1

Assay [4] has as its system HCC1569. The assay is described as follows: H1.0 immunofluorescence intensity relative to DMSO (% of DMSO); higher = stronger H1.0 induction, active = 140 or more. The method, boiled down: as §1

Molecules are shown by their SMILES. ± gives the standard deviation of the averaged measurements.
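For H1.0 immunofluorescence intensity relative to DMSO in this document: TDF is a line of transformed human dermal fibroblasts of mesenchymal origin.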
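For cell number relative to DMSO in this document: TDF denotes transformed human dermal fibroblasts of mesenchymal origin.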

Regarding `CC(C)C1CCC(C(=O)NC(Cc2ccccc2)C(=O)O)CC1` (stereo not drawn) [Nateglinide], the cell number with HCC1569 [1] stood at 105; in the assay with TDF [2], 112. Besides, the H1.0 immunofluorescence intensity in the assay with TDF [3] was 96.1 (inactive); in the assay on HCC1569 [4], 102 (inactive).
In the same order, the values of `C(=Cc1ccccc1)CN1CCN(C(c2ccccc2)c2ccccc2)CC1` [Cinnarizine] are 74.9, 74.1, 106 (inactive) and 101 (inactive).
For `CC(C)NNC(=O)c1ccncc1` [Iproniazid], the cell number turned out to be 104 in the assay with HCC1569 [1] and 103 in the assay on TDF [2]. The H1.0 immunofluorescence intensity in the assay on TDF [3] was 100 (inactive); with HCC1569 [4], 112 (inactive).
In the same order, the values of `NC(=S)c1ccc[n+](C2OC(COP(=O)([O-])OP(=O)(O)OCC3OC(n4cnc5c(N)ncnc54)C(OP(=O)([O-])O)C3O)C(O)C2O)c1.[Na+]` (stereo not drawn) [Thio-NADP sodium] are 94.1, 100, 91.7 (inactive) and 104 (inactive).
As for `COc1ccc(C2CC(=O)c3c(O)cc(OC4OC(CO)C(O)C(O)C4OC4OC(C)C(O)C(O)C4O)cc3O2)cc1O` (stereo not drawn) [Neohesperidin], the cell number worked out at 99.8 with HCC1569 [1] and 104 in the assay with TDF [2]. The results for the H1.0 immunofluorescence intensity in the assay with TDF [3] and in the assay on HCC1569 [4] were 107 (inactive) and 96.3 (inactive), respectively.
On the same counts, the results for `CN1C(CC(=O)c2ccccc2)CCCC1CC(O)c1ccccc1.Cl` (stereo not drawn) are 102, 90.9, 102 (inactive) and 99.2 (inactive).
On the same counts, the results for `COc1ccccc1N1CCN(CCCCNC(=O)c2ccc3ccccc3c2)CC1` are 99.1, 111, 106 (inactive) and 97.4 (inactive).
For `O=C(C=Cc1ccc(O)cc1)CC(=O)C=Cc1ccc(O)cc1` [Bis demethoxycurcumin], the figures for the cell number in the assay with HCC1569 [1] and in the assay on TDF [2] were 83.7 and 95.1, respectively. In addition, the values for the H1.0 immunofluorescence intensity in the assay on TDF [3] and in the assay on HCC1569 [4] were 96 (inactive) and 94.4 (inactive), respectively.
In the case of `CCCCCCCCCCCCCCCC(=O)OCC=C(C)C=CC=C(C)C=CC1=C(C)CCCC1(C)C` [Retinyl palmitate], the cell number is 101 in the assay with HCC1569 [1] and 99.2 with TDF [2]. The H1.0 immunofluorescence intensity in the assay on TDF [3] was 93.8 (inactive); in the assay with HCC1569 [4], 101 (inactive).
On the same counts, the results for `NS(=O)(=O)c1ccc(-n2nc(C(F)(F)F)cc2-c2ccc(Cl)cc2)cc1` are 90.5, 104, 90.5 (inactive) and 90.7 (inactive).
For `Cc1ccc(S(=O)(=O)Cc2nc(-c3ccc(C(=O)NCc4cccnc4)cc3)oc2C)cc1`, the values for the cell number in the assay on HCC1569 [1] and in the assay with TDF [2] were 87 and 86.8, respectively. For the same molecule, the H1.0 immunofluorescence intensity in the assay on TDF [3] was 102 (inactive); in the assay with HCC1569 [4], 127 (inactive).
On the same counts, the results for `OC1C(O)C(O)C(O)C(O)C1O` (stereo not drawn) [1,2,3,4,5,6-cyclohexanehexol] are 102 ± 3, 104 ± 7.5, 96.9 (inactive) and 92.9 (inactive).
In the same order, the values of `COc1ccc(-n2[nH]c3c(cnc4ccccc43)c2=O)cc1` [2-(4-methoxyphenyl)-1H-pyrazolo[4,3-c]quinolin-3(2H)-one] are 103, 87.8, 98.5 (inactive) and 93.6 (inactive).
On the same counts, the results for `CCCc1nn(C)c2c(=O)nc(-c3cc(S(=O)(=O)N4CCN(C)CC4)ccc3OCC)[nH]c12` [Sildenafil] are 101, 94, 95.1 (inactive) and 103 (inactive).
For `Cc1ccccc1-n1c(Cn2nc(-c3cccc(O)c3)c3c(N)ncnc32)nc2cccc(C)c2c1=O`, the figures for the cell number with HCC1569 [1] and with TDF [2] were 96.9 and 95.1, respectively. The H1.0 immunofluorescence intensity in the assay on TDF [3] was 97.7 (inactive); in the assay with HCC1569 [4], 103 (inactive).
With `COc1cc2nc(N3CCN(C(=O)c4ccco4)CC3)nc(N)c2cc1OC.Cl` [Prazosin hydrochloride], the cell number is 91.9 in the assay with HCC1569 [1] and 99.8 in the assay on TDF [2]. Also, the values for the H1.0 immunofluorescence intensity in the assay with TDF [3] and with HCC1569 [4] were 93.6 (inactive) and 106 (inactive), respectively.
For the molecule `C=CC1CN2CCC1CC2C(O)c1ccnc2ccc(OC)cc12.Cl.O` (stereo not drawn), the cell number came out at 99.6 in the assay with HCC1569 [1] and 90.1 in the assay with TDF [2]. Moreover, the H1.0 immunofluorescence intensity with TDF [3] is 96.8 (inactive); with HCC1569 [4], 95 (inactive).
In the same order, the values of `CC(C)CCN1c2nc(Nc3cc(F)c(O)c(F)c3)ncc2N(C)C(=O)C1C` (stereo not drawn) are 65, 29.6, 131 (active) and 148 (active).
On the same counts, the results for `O.c1cnc2c(c1)ccc1cccnc12` [1,10-Phenanthroline monohydrate] are 77.2, 44.8, 108 (inactive) and 93.9 (inactive).
Regarding `Cc1ccc(C)c(OCCCC(C)(C)C(=O)O)c1` [Gemfibrozil], the cell number in the assay with HCC1569 [1] is 103; with TDF [2] it was 99.1. In addition, the H1.0 immunofluorescence intensity is 91.8 (inactive) in the assay on TDF [3] and 115 (inactive) in the assay with HCC1569 [4].
On the same counts, the results for `CC(C)C(CO)Nc1nc(Nc2ccc(C(=O)O)c(Cl)c2)c2ncn(C(C)C)c2n1` (stereo not drawn) are 100, 112, 96.7 (inactive) and 115 (inactive).
Consider `CCCCCC(O)CC(=O)CCc1ccc(O)c(OC)c1` (stereo not drawn) [Gingerol], for which the cell number with HCC1569 [1] stood at 99.3; with TDF [2], 97.2. In addition, the results for the H1.0 immunofluorescence intensity in the assay on TDF [3] and in the assay on HCC1569 [4] were 92.9 (inactive) and 85.8 (inactive), respectively.
